Data published in ChEMBL document CHEMBL1961873, “Compounds: GSK PKIS; Assays: Nanosyn kinase panel” (2012).

Key:
[1] = molecular target: Serine/threonine-protein kinase MARK2 (Homo sapiens) (UniProt Q7KZI7); conditions: at 1 µM
[2] = molecular target: PAS domain-containing serine/threonine-protein kinase (Homo sapiens) (UniProt Q96RG2); conditions: at 0.1 µM
[3] = molecular target: PAS domain-containing serine/threonine-protein kinase (Homo sapiens) (UniProt Q96RG2); conditions: at 1 µM
[4] = molecular target: Phosphorylase b kinase gamma catalytic chain, skeletal muscle/heart isoform (Homo sapiens) (UniProt Q16816); conditions: at 0.1 µM
[5] = molecular target: Phosphorylase b kinase gamma catalytic chain, skeletal muscle/heart isoform (Homo sapiens) (UniProt Q16816); conditions: at 1 µM
[6] = molecular target: T1, Phosphorylase b kinase gamma catalytic chain, liver/testis isoform (Homo sapiens) (UniProt P15735); conditions: at 0.1 µM
T1 sequence (whole entry): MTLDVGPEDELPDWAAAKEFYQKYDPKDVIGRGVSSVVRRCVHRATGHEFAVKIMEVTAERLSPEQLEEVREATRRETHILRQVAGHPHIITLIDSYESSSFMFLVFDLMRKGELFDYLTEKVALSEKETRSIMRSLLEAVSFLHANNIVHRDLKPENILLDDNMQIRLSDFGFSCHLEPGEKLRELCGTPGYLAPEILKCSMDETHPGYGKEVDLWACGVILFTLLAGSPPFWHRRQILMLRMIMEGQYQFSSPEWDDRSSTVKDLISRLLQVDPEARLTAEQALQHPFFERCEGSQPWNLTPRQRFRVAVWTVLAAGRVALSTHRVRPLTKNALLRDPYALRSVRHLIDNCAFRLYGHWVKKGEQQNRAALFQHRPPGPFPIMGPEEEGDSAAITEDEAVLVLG

[7] = molecular target: T1, Phosphorylase b kinase gamma catalytic chain, liver/testis isoform (Homo sapiens); conditions: at 1 µM
[8] = molecular target: Serine/threonine-protein kinase pim-1 (Homo sapiens) (UniProt P11309); conditions: at 0.1 µM
[9] = molecular target: Serine/threonine-protein kinase pim-1 (Homo sapiens) (UniProt P11309); conditions: at 1 µM
[10] = molecular target: Serine/threonine-protein kinase pim-2 (Homo sapiens) (UniProt Q9P1W9); conditions: at 0.1 µM
[11] = molecular target: Serine/threonine-protein kinase pim-2 (Homo sapiens) (UniProt Q9P1W9); conditions: at 1 µM
[12] = molecular target: Serine/threonine-protein kinase pim-3 (Homo sapiens) (UniProt Q86V86); conditions: at 0.1 µM
[13] = molecular target: Serine/threonine-protein kinase pim-3 (Homo sapiens) (UniProt Q86V86); conditions: at 1 µM
[14] = molecular target: T2, MAP kinase-activated protein kinase 5 (Homo sapiens) (UniProt Q8IW41); conditions: at 0.1 µM
T2 sequence (whole entry): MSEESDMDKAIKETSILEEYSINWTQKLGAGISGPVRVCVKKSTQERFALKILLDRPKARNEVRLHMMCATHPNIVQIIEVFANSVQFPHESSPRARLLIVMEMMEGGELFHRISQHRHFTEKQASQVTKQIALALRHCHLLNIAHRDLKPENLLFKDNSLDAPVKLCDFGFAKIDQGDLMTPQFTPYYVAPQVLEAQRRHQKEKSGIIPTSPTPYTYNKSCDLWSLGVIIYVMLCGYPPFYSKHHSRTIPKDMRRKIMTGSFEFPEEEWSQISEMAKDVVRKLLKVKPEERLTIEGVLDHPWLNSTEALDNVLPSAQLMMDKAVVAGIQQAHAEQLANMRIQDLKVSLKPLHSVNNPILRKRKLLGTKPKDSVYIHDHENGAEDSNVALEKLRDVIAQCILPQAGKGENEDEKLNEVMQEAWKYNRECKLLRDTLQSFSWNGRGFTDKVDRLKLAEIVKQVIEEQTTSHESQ

[15] = molecular target: T2, MAP kinase-activated protein kinase 5 (Homo sapiens); conditions: at 1 µM
[16] = molecular target: Serine/threonine-protein kinase SIK1 (Homo sapiens) (UniProt P57059); conditions: at 0.1 µM
[17] = molecular target: Serine/threonine-protein kinase SIK1 (Homo sapiens) (UniProt P57059); conditions: at 1 µM
[18] = molecular target: Serine/threonine-protein kinase SIK2 (Homo sapiens) (UniProt Q9H0K1); conditions: at 0.1 µM
[19] = molecular target: Serine/threonine-protein kinase SIK2 (Homo sapiens) (UniProt Q9H0K1); conditions: at 1 µM
[20] = molecular target: T3, Serine/threonine-protein kinase TBK1 (Homo sapiens) (UniProt Q9UHD2); conditions: at 0.1 µM;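 also: values are the mean TBK1 inhibition, taken from the GSK PKIS screening data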
T3 sequence (whole entry): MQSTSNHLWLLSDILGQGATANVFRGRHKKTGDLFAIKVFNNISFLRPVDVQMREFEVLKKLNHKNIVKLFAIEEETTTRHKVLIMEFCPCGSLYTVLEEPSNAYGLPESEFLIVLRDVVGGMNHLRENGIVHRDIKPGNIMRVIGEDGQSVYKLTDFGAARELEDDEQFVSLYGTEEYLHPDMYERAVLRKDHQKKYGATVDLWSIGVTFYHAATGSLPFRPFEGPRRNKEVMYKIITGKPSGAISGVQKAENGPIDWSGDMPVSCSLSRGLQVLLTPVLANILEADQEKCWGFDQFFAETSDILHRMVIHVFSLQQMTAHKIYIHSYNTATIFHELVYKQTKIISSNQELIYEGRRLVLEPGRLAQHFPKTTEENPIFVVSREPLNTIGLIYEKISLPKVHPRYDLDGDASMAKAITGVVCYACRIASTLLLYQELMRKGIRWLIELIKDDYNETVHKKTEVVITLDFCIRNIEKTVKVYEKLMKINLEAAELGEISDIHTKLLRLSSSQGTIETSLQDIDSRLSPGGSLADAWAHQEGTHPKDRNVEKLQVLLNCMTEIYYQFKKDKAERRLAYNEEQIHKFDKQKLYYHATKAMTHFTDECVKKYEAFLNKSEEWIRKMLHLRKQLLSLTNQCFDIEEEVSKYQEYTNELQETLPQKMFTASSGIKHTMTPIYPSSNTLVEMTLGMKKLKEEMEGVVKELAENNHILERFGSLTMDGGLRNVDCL

Sequence of Serine/threonine-protein kinase SIK2 (Homo sapiens) (Q9H0K1 whole entry, looked up): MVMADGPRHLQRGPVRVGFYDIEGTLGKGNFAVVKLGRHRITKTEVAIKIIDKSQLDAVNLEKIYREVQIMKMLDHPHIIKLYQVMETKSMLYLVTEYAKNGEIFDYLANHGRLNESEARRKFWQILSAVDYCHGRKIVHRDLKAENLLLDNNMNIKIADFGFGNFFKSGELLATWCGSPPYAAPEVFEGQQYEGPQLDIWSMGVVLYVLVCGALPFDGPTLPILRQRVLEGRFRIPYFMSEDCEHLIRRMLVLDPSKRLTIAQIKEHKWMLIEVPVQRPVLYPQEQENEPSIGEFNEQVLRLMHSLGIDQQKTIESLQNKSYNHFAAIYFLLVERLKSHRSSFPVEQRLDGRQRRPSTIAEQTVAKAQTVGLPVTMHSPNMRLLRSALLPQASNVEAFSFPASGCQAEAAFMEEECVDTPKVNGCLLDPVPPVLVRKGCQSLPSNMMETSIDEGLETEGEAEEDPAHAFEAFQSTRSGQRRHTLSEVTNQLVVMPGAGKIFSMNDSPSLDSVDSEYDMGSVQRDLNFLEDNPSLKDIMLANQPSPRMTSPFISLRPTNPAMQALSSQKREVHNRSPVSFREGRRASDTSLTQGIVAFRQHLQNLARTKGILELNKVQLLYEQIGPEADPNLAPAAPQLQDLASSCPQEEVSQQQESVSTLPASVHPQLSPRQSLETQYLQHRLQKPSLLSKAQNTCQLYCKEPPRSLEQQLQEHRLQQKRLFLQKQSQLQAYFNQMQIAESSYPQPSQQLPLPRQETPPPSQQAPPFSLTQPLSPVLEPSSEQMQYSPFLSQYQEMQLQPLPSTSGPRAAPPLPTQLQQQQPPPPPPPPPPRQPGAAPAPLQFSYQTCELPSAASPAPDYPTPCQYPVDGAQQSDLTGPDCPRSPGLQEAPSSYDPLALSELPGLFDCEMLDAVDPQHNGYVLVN
Sequence of Serine/threonine-protein kinase pim-1 (Homo sapiens) (P11309 whole entry, looked up): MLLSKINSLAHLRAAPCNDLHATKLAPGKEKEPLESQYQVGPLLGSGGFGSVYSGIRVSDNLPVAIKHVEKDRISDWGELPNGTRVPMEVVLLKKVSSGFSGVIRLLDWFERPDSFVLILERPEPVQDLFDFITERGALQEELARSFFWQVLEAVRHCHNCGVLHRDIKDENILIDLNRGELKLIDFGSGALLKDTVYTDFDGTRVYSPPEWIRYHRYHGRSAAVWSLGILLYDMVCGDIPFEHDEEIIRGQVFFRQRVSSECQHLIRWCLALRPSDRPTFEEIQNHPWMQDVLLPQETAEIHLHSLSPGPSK
Sequence of Serine/threonine-protein kinase SIK1 (Homo sapiens) (P57059 whole entry): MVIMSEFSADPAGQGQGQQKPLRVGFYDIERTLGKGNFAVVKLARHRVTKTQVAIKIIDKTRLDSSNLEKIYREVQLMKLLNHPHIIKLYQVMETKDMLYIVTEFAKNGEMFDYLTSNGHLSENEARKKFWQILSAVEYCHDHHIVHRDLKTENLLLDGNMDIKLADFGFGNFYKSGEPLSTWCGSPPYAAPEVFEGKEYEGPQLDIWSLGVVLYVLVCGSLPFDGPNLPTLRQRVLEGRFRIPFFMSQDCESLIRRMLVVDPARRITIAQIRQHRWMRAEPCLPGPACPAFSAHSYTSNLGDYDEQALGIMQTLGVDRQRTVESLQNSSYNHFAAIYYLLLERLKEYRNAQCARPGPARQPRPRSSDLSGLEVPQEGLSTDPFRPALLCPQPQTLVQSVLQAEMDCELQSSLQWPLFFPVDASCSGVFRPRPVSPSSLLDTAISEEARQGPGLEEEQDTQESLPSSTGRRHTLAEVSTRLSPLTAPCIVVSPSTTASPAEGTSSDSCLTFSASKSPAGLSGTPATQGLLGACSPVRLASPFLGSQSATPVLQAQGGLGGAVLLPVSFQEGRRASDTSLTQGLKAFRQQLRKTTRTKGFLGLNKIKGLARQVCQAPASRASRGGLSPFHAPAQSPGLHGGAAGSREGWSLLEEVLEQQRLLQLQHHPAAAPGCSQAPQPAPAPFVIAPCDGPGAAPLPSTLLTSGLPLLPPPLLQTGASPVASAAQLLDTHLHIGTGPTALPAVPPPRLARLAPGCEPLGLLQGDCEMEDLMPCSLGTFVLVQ
Sequence of PAS domain-containing serine/threonine-protein kinase (Homo sapiens) (Q96RG2 whole entry, the tested form may be a part, canonical isoform): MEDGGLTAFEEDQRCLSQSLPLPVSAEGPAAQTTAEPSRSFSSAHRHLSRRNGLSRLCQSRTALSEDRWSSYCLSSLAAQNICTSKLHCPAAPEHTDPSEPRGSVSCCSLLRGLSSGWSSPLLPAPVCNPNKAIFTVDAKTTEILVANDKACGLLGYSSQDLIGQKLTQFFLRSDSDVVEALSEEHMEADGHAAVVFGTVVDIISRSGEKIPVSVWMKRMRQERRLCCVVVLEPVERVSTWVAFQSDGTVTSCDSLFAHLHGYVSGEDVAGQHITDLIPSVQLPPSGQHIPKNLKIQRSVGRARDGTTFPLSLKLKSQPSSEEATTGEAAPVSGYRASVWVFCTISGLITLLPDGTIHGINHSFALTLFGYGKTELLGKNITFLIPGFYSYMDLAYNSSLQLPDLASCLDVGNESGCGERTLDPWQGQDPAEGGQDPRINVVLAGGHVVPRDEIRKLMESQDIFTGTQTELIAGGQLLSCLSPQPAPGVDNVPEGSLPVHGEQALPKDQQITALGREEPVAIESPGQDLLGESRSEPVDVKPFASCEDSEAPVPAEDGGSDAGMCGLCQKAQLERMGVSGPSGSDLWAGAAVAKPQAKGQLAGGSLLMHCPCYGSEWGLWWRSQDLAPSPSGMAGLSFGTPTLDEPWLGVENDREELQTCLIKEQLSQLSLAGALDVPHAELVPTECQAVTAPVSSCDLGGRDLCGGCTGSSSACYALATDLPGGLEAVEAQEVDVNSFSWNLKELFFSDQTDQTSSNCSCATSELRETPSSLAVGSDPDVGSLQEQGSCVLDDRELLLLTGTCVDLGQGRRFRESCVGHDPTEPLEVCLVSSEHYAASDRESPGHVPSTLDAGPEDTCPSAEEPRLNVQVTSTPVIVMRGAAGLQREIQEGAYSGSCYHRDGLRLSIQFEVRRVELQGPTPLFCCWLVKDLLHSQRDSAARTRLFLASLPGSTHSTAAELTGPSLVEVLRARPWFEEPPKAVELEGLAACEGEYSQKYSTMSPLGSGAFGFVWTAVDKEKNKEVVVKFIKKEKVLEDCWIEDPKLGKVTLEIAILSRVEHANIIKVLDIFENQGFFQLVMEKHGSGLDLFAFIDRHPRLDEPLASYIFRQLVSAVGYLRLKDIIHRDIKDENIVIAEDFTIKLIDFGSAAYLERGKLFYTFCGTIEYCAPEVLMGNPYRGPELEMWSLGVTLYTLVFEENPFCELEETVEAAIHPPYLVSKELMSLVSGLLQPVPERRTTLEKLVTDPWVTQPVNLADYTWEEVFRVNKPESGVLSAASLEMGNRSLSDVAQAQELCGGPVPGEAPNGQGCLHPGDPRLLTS
Sequence of Serine/threonine-protein kinase MARK2 (Homo sapiens) (Q7KZI7 whole entry, the tested form may be a part): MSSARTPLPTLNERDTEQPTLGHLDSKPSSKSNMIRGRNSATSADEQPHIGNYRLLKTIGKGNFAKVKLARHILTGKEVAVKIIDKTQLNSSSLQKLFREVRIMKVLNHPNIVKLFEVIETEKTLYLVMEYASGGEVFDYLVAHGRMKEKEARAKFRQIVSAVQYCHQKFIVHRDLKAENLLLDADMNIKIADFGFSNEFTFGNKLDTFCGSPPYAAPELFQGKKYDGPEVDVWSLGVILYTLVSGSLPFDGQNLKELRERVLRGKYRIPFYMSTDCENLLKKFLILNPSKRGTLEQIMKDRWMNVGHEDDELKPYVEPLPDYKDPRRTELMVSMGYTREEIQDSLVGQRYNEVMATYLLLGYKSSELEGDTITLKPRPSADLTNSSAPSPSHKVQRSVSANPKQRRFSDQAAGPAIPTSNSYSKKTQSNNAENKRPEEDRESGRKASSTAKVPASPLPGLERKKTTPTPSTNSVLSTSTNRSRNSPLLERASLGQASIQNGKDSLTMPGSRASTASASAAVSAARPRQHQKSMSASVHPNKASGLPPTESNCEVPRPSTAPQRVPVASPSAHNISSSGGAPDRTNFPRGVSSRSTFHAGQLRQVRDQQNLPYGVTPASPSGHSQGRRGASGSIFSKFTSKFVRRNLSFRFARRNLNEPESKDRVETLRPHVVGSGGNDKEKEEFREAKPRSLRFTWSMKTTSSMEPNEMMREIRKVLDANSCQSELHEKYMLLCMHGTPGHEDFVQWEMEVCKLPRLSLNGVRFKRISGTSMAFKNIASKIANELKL
Sequence of Serine/threonine-protein kinase pim-2 (Homo sapiens) (Q9P1W9 whole entry, looked up): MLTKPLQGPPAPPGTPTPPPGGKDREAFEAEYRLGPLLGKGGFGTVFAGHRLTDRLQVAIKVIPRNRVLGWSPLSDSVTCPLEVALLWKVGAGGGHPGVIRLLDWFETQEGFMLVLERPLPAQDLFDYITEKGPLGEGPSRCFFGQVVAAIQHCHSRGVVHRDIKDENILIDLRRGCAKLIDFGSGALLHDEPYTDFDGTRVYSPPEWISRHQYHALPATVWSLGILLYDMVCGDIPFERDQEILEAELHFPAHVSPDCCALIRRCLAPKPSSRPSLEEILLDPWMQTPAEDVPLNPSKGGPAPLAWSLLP

Compound	inhibition [1] [%]	inhibition [2] [%]	inhibition [3] [%]	inhibition [4] [%]	inhibition [5] [%]	inhibition [6] [%]	inhibition [7] [%]	inhibition [8] [%]	inhibition [9] [%]	inhibition [10] [%]	inhibition [11] [%]	inhibition [12] [%]	inhibition [13] [%]	inhibition [14] [%]	inhibition [15] [%]	inhibition [16] [%]	inhibition [17] [%]	inhibition [18] [%]	inhibition [19] [%]	inhibition [20] [%]
Cc1ccc(O)cc1Nc1ccnc2ccc(S(C)(=O)=O)cc12	1.93	-0.05	4.61	6.2	10	5.57	7.16	0.95	1.4	0.23	0.8	0.69	1.04	2.48	2.77	47.2	89.6	15.8	52.6	2.4
N#Cc1c(NC(=O)c2ccccc2F)sc2c1CCCC2	3.45	1.88	1.22	1.23	2.36	-2.2	-2.57	0.9	2.11	0.14	0.56	0.44	2.71	-0.42	-0.7	0.64	2.74	-2.07	-0.94	-1.61
COc1cc(Nc2nccc(-c3cnn4ncccc34)n2)cc(OC)c1	20	0.79	-0.31	7.9	39.2	2.69	15.6	1.41	6.3	1.22	6.78	4.42	10.6	0.14	1.55	8.12	32.3	3.15	39.1	3.49
O=C1Nc2ccc(-c3cccnc3)cc2C1=Cc1cc(Br)c(O)c(Br)c1	5.11	0.91	1.32	3.37	9.21	4.01	-0.09	6.4	37.6	8.09	46.5	8.54	49	0.52	0.45	6.08	4.86	-1.13	-0.16	3.66
COc1cc2ncnc(Nc3ccc4c(cnn4Cc4ccccc4)c3)c2cc1OC	3.96	0.55	-0.09	3.79	8.41	2.67	2.41	0.14	1.19	0.05	2.31	-0.75	1.06	0.57	0.85	4.47	5.69	4.37	3.7	0.22
COc1cc2ncnc(Nc3ccc(C)c(O)c3)c2cc1OC	0.64	-0.16	0.97	6.64	23.5	5.48	7.74	1.41	1.44	1.6	2.78	2.48	4.22	3.96	2.36	5.14	33.2	7.06	18.9	1.88
COc1cccc(-n2ncc3c(N/N=C/c4ccc(S(C)(=O)=O)cc4)ncnc32)c1	3.41	-0.17	0.02	2.42	2.63	1.57	2.21	-0.52	1.73	-3.69	-2.5	0.09	2.23	0.26	0.26	4.24	26	19.1	29.9	8.06
